# Reference: PubChem BioAssay (NCATS)
# Results filed as inconclusive are left out. Entries that show only a call come without a potency. The source made the active and inactive calls. The call rests on the fitted dose curve; in most records, active means well fitted cell-killing curve with a large enough effect; inconclusive means small, poorly fitted or top-dose-only effect, or effect the other way; inactive means no such curve, though single readings can be large or run the other way.
# Assay: Quantitative High-Throughput drug screen in 47 multiple myeloma cell lines against the NCATS MIPE library collection: KMS28BM_JCRB cell viability assay (AID 1919874); further: nearly all actives have a fitted effect of over 35% in size
# Conditions: CellTiter-Glo ATP, 48 h; series mostly up to 45.8 µM
# From the text: PI: Beverly A. Mock Ph.D.
# Laboratory of Cancer Biology and Genetics,
# Center for Cancer Research, National Cancer Institute,
# National Institute of Health, Bethesda, Maryland
# Drug resistance and disease progression are common in multiple myeloma (MM) patients, underscoring the need for new therapeutic combinations. […] We hypothesized that effective combinations would reduce MYC expression and enhance p16 activity. […] These preclinical data identify potentially useful drug combinations for evaluation in drug-resistant MM and reveal potential mechanisms of combined drug sensitivity.
# Described herein is the primary MIPE qHTS used to cherrypick compounds. Validated compounds were then further tested for potential synergistic activiy.
# [1] Peat TJ, Gaikwad SM, Dubois W, Gyabaah-Kessie N, Zhang S, Gorjifard S, Phyo Z, Andres M, Hughitt VK, Simpson RM, Miller MA, Girvin AT, Taylor A, Williams D, D'Antonio N, Zhang Y, Rajagopalan A, Flietner E, Wilson K, Zhang X, Shinn P, Klumpp-Thomas C, McKnight C, Itkin Z, Chen L, Kazandijian D, Zhang J, Michalowski AM, Simmons JK, Keats J, Thomas CJ, Mock BA. Drug combinations identified by high-throughput screening promote cell cycle transition and upregulate Smad pathways in myeloma. Cancer Lett. 2023 Aug 1;568:216284. doi: 10.1016/j.canlet.2023.216284. Epub 2023 Jun 24. PMID: 37356470; PMCID: PMC10408729.
# SEQUENCE No. (e.g., 1, 2, 3, etc.); […] (e.g., Cells, Incubation, Reagent, etc.); VALUE and DESCRIPTION.
# 1; Cells; 5 uL; white, solid bottom 1536-well Greiner assay plate.
# 2; Compounds; 23 nL; Kalypsis pin tool (Wako USA) equipped with a 1536-well pin head to transfer to the assay plates.
# 3; Incubation; 48 hours; 37C incubation.
# 4; Reagent;5uL; CellTiter Glo (Promega).
# 5; Detector; 425V; Luminescence; Viewlux PerkinElmer.
# NOTES (numbers refer to Sequence numbers above)
# 1. The cell-based screening methods employed in this study were like those previously published. Briefly, the corresponding myeloma cell lines were screened in 1,536-well plates with 500 cells, 5-uL per well for inhibition of cell viability (assessed by measuring ATP levels with CellTiterGlo).
# 2. NCATS MIPE 4.0 library of approved and investigational drugs were added using the Kalypsis pin tool. Wells treated with DMSO only for 100% viability and media only for 0% viability were used as controls.
# 3. The assay plates were covered and incubated for 48 hours in a 37C, 5% CO2 incubator with controlled humidity.
# 4. After 48 hours, CellTilter-GloTM luminescent substrate mix (Promega) reagent was added to the assay plate and plates we incubated for 5 min at room temperature.
# 5. Signal was measured as median relative luminescence units on a ViewLux (PerkinElmer) multiplate reader.
# [1] Heske CM, Davis MI, Baumgart JT, Wilson K, Gormally MV, Chen L, Zhang X, Ceribelli M, Duveau DY, Guha R, Ferrer M, Arnaldez FI, Ji J, Tran HL, Zhang Y, Mendoza A, Helman LJ, Thomas CJ. Matrix Screen Identifies Synergistic Combination of PARP Inhibitors and Nicotinamide Phosphoribosyltransferase (NAMPT) Inhibitors in Ewing Sarcoma. Clin Cancer Res. 2017 Dec 1;23(23):7301-7311. doi: 10.1158/1078-0432.CCR-17-1121. Epub 2017 Sep 12. PMID: 28899971; PMCID: PMC6636827.
# Potency means the concentration at half of the fitted maximal effect.
row,SMILES,Potency
1,NCC1(CC(=O)O)CCCCC1,inactive
2,COc1ccc(C(=O)c2c(C)n(CCN3CCOCC3)c3ccccc23)cc1,inactive
3,CN(C)[C@@H]1C(=O)C(C(N)=O)=C(O)[C@@]2(O)C(=O)C3=C(O)c4c(O)cccc4[C@@](C)(O)[C@H]3C[C@@H]12,inactive
4,O=C(O)C(=O)c1cn(Cc2ccccc2)c2ccc(-c3ccc(OC(F)(F)F)cc3)cc12,inactive
5,O=C1CC[C@@]2(O)[C@H]3Cc4ccc(O)c5c4[C@@]2(CCN3CC2CC2)[C@H]1O5,inactive
6,Cn1c(CCCC(=O)O)nc2cc(N(CCCl)CCCl)ccc21,inactive
7,Cc1sc2c(c1C)C(c1ccc(Cl)cc1)=N[C@@H](CC(=O)OC(C)(C)C)c1nnc(C)n1-2,105 nM (active)
8,Fc1ccc(C(OCCN2CCN(CCCc3ccccc3)CC2)c2ccc(F)cc2)cc1,13200 nM (active)
9,COC1(CS(=O)c2ccccc2)CCN(CCc2c[nH]c3ccc(F)cc23)CC1 (configuration not stated),743 nM (active)
10,CNC(=O)c1ccc(N2C(=S)N(c3ccc(C#N)c(C(F)(F)F)c3)C(=O)C23CCC3)cc1F,inactive
11,Cc1cccc(C)c1NC(=O)CN1CCCC1=O,inactive
12,C[C@@H]1O[C@@H](O[C@H]2C[C@@H](O)[C@]3(CO)[C@H]4[C@H](O)C[C@]5(C)[C@@H](C6=CC(=O)OC6)CC[C@]5(O)[C@@H]4CC[C@]3(O)C2)[C@H](O)[C@H](O)[C@H]1O,20.9 nM (active)
13,CN1CCN(C(=O)O[C@H]2c3nccnc3C(=O)N2c2ccc(Cl)cn2)CC1,inactive
14,CC1=C2C[C@@H]3[C@@H](CC=C4C[C@@H](O)CC[C@@]43C)[C@@H]2CC[C@]12O[C@H]1C[C@H](C)CN[C@H]1[C@H]2C,inactive
15,COc1ccc2c(c1OC)CN1CCc3cc4c(cc3C1C2)OCO4 (configuration not stated),inactive
16,CC(O)(CS(=O)(=O)c1ccc(F)cc1)C(=O)Nc1ccc(C#N)c(C(F)(F)F)c1 (configuration not stated),inactive
17,COC[C@@H](NC(C)=O)C(=O)NCc1ccccc1,inactive
18,CN(C)CCN(C)CCc1ccc(Cl)c(Cl)c1,inactive
19,Cn1cc(C2=C(c3cn(C4CCN(Cc5ccccn5)CC4)c4ccccc34)C(=O)NC2=O)c2ccccc21,inactive
20,CNCC(O)c1ccc(O)cc1 (configuration not stated),inactive
21,C[C@@H]1[C@@H](CC(C[C@H]2O[C@@H]3O[C@]4(C)CC[C@@H]5[C@H](C)CC[C@@H]([C@H]2C)[C@@]35OO4)C[S+](=O)([O-])c2ccc(COC(=O)N(C)C)cc2)O[C@@H]2O[C@]3(C)CC[C@H]4[C@H](C)CC[C@@H]1[C@@]24OO3 (some centres not stated),264 nM (active)
22,N[C@@H](Cc1ccc(N(CCCl)CCCl)cc1)C(=O)O,23500 nM (active)
